We go through 25 compounds from PubChem BioAssay AID1476 (National Center for Advancing Translational Sciences (NCATS), 2009).

The whole screen tested about 200,000 compounds, of which about 4,500 (2.2%) were called active. About 12% were inconclusive and are not listed. The sample as a whole holds a higher share of actives than the screen did. Values without a mark were called inactive. Calls follow the shape of the dose curve; as a rule, active = well fitted inhibition curve with a large enough effect; inconclusive = small, poorly fitted or top-dose-only effect, or effect the other way; inactive = flat fitted curve, though single readings scatter.
Potency is read from the fitted curve at half-maximal effect.

The target of the assay is Cruzipain (Trypanosoma cruzi) (UniProt P25779). The assay is described as follows: qHTS Assay for Promiscuous and Specific Inhibitors of Cruzain (without detergent). Also: nearly all actives have a fitted effect of over 40% in size.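 As to max response, negative = inhibition: plate controls were enzyme without inhibitor for no effect and buffer without enzyme for full effect.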 As to conditions: purified cruzain, Z-FR-AMC fluorescence, no detergent. In short, it runs like this: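 Detergent-free condition (0.00005% Triton X-100) in acetate buffer pH 5.5 with DTT. 1.5 nM enzyme and compound were pre-mixed 15 min, then 2 uM Z-FR-AMC substrate added; reaction progress from fluorescence change between first and third reads (60 s).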
Chain of Cruzipain (Trypanosoma cruzi) (P25779 123-467 limits assumed): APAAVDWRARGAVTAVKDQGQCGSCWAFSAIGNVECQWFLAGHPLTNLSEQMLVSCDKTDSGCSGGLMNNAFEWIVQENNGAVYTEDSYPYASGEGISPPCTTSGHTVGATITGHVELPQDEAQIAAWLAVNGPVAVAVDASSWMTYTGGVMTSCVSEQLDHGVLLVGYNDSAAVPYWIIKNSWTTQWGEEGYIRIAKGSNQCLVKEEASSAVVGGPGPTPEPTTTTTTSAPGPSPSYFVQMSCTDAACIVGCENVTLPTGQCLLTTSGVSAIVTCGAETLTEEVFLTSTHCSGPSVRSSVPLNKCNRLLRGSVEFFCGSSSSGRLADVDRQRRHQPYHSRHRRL
On the technique in general: In qHTS, concentration-response curves come from the screen itself.
On to `COC(=O)c1cccc(Cn2nnc3sc4c(c3c2=O)CCC(C(C)(C)C)C4)c1` (stereo not given), for which the max response, negative = inhibition is 2.87%.
`COc1cc2c(cc1/C=C1/NC(=O)N(c3ccccc3)C1=O)OCO2`: the max response, negative = inhibition was -27.8%.
As for `COc1ccc2[nH]c(C)c(CCN(Cc3cccs3)C(=S)Nc3ccccc3OC)c2c1`, the Potency is 15.8 µM (active).
As for `Cc1cc(C)c2oc(-c3cccc(NC(=O)c4cccc(F)c4)c3C)nc2c1`, the max response, negative = inhibition was -10.4%.
The same measure, in the same setting: for `COc1ccc(NC(=O)Cn2c(=O)n(Cc3ccco3)c(=O)c3ccccc32)cc1` the value was -4.83%; for `Clc1ccccc1-c1cc(NCCN2CCOCC2)ncn1`, -3.09%.
Turning to `Cc1cccc(N2CCN(C(=O)Cn3ncc4c5ccccc5n(C)c4c3=O)CC2C)c1` (stereo not given), the max response, negative = inhibition was 2.09%.
`CC1Cc2ccccc2N1C(=O)CSc1nc2ccccc2o1` (stereo not given): the max response, negative = inhibition was -7.1%.
For the compound `COc1ccc(C2CC(c3ccccc3)=NN2C(=O)c2ccc(Cl)c([N+](=O)[O-])c2)cc1` (stereo not given), the Potency was 10 µM (active).
With `COc1ccc(NC(=O)Cn2nnc(C(=O)NCCc3ccc(OC)c(OC)c3)c2N)cc1`, the max response, negative = inhibition is 28.4%.
Still for that read-out and setting: for `CCOc1ccc(C2C(C(=O)Nc3ccc(Cl)cc3)=C(C)Nc3nc(C(F)(F)F)nn32)cc1` (stereo not given) the value was 3.69%.
For the compound `O=C(CSc1nc2ccccc2o1)N1CCN(c2ccc(Cl)cc2)CC1`, the Potency was 10 µM (active).
For the compound `Cc1ccc(-c2nc3ccccn3c2Nc2c(C)cccc2C)o1`, the max response, negative = inhibition was 0.509%.
On the same count and under the same terms, for `Cc1cc(C)cc(OCc2nnc(SCC(=O)Nc3ccccc3)o2)c1` the value was 4.82%; for `O=C(NCCc1csc(-c2ccc(C(F)(F)F)cc2)n1)C(=O)Nc1ccc(F)c(Cl)c1`, -2.67%.
As for `COc1ccc(S(=O)(=O)Nc2ccc3c(c2)OCO3)cc1Cl`, the Potency was 15.8 µM (active).
In the case of `CCOc1ccc(S(=O)(=O)c2cn(Cc3ccccc3)c3ccc(OCC)cc3c2=O)cc1`, the max response, negative = inhibition is -17.9%.
Still for that read-out and setting: for `CCCCN(CC)C(=O)c1c[nH]c2ccc(S(=O)(=O)Nc3cccc(OC)c3)cc2c1=O` the value was -1.35%; for `COc1ccc(CCNC(=O)CCCCn2c(=O)c3ccccc3n(Cc3ccccc3)c2=O)cc1OC`, -0.815%; for `COc1ccc(-n2nc(C(=O)NCCc3ccc(Cl)cc3)c3c4ccccc4n(C)c3c2=O)cc1Cl`, -5.4%.
As for `COc1cc(OC)c2c(-c3cccc(-c4cccc(N)c4)c3)cc(=O)oc2c1`, the Potency is 11.2 µM (active).
With `Cc1ccccc1CSc1nc(-c2ccccc2)nc2c1Cc1c(CO)cnc(C)c1O2`, the max response, negative = inhibition was -5.34%.
Take `Cc1ccc(NC(=O)CSc2nc3c(c(=O)[nH]2)CN(Cc2ccc4c(c2)OCO4)CC3)cc1C`: the max response, negative = inhibition was -8.7%.
Still for that read-out and setting: for `COc1cc(-c2nnn(CC(=O)NCc3ccccc3)n2)cc(OC)c1OC` the value was 25.6%; for `Cc1ccc(OCC(=O)OCc2cc(=O)n3nc(C4CC4)sc3n2)cc1`, -8.05%.
